# Results taken from PubChem BioAssay AID602244 (Sanford-Burnham Center for Chemical Genomics, 2012).
# In all, about 360,000 compounds went through this assay and about 1,300 (0.36%) were called active. No stated cut-off is given here; in the data, active means inhibition above about 34% (passing the limit was not always enough); inactive means the rest. Only a selection was taken, and actives are over-represented in it overall.
# Biological target: C-X-C chemokine receptor type 6 (Homo sapiens) (UniProt O00574)
# Sequence (O00574 whole entry, looked up): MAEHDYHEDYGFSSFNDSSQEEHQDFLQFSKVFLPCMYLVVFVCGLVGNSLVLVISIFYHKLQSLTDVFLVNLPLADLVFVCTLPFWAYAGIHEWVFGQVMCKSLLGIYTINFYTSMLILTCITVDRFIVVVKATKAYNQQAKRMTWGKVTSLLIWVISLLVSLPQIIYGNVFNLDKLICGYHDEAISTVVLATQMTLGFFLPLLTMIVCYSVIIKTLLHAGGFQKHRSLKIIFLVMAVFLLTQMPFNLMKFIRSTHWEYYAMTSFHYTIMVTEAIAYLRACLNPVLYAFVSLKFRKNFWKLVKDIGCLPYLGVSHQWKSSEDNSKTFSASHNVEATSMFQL
# Experiment: CXCR6 receptor inhibitors, primary screen, cell-based, beta-arrestin, luminescence, CHO-K1 PathHunter, 1536-well (AID 602244);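 further: antagonist mode with CXCL16 agonist at 10 nM final; 0% = 10 nM CXCL16 with DMSO and 100% = unstimulated wells without agonist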
# Conditions: at 20 µM, active compounds read high
row,SMILES,inhibition
1,COc1ccc(CN2CCNC(=O)C2CC(=O)NCc2cn[nH]c2-c2ccccc2)c(F)c1 (stereo not drawn),-0.4% (inactive)
2,COc1ccc(S(=O)(=O)N(C)CC(=O)N2CCCC2)cc1Cl,-1.8% (inactive)
3,Cc1ccc(S(=O)(=O)N2CC[C@H]3[C@@H](C2)C(=O)C[C@@H](c2ccccc2)N3S(=O)(=O)c2ccc(C)cc2)cc1,-1.4% (inactive)
4,Cc1ccc(C(=O)NC2CCN(C(=O)Nc3ccc(F)cc3)CC2)cc1,-6% (inactive)
5,CCCCc1nc2cc(C(=O)N3CCCCC3CCO)ccc2o1 (stereo not drawn),4% (inactive)
6,COc1cccc(NCCC(=O)c2cccc([N+](=O)[O-])c2)c1,2.4% (inactive)
7,CN1CCC(N(C)S(=O)(=O)c2ccc(NC(=O)c3cccc(C#N)c3)cc2)CC1,-0.9% (inactive)
8,Cc1oc2cc([N+](=O)[O-])c(O)c([N+](=O)[O-])c2c1C(=O)c1ccc(Br)cc1,25.7% (inactive)
9,CN(CC(=O)Nc1ccc(F)cc1)CC(=O)Nc1ccc(Cl)c(S(=O)(=O)N2CCOCC2)c1,-1% (inactive)
10,COc1cc(C(C)=O)ccc1OC(=O)CN1C(=O)c2ccccc2C1=O,1.2% (inactive)
11,CCCNC(=O)c1onc(CSc2ccc(F)cc2)c1C(=O)NC(C)C,2.3% (inactive)
12,CCc1nn(-c2cc(Oc3cccc4ccccc34)nc(-c3ccccc3)n2)c(N)c1C#N,0.4% (inactive)
13,COC(=O)/C=C\C(=O)Nc1cccc([N+](=O)[O-])c1,74.8% (active)
14,CCCCN(C)CCNC(=O)CSCc1ccc(C)cc1,2.3% (inactive)
15,Cc1cc(/C=C2/SC(=O)N(CC(=O)OC(C)C)C2=O)c(C)n1C,1.9% (inactive)
16,Cc1ccc(S(=O)(=O)CCC(=O)OCC(=O)N(C)Cc2ccccc2)cc1,0.4% (inactive)
17,C[C@H]1CN([C@@H](C)CO)C(=O)c2cc(C3=CCCCC3)cnc2O[C@@H]1CN(C)C(=O)Cc1ccccc1,-0.7% (inactive)
18,COc1cc(NC(=O)C2CCN(c3cnccn3)CC2)cc(OC)c1,-10.3% (inactive)
19,COc1ccc(C(C)(NC(C)=O)c2nc(-c3ccc(S(C)(=O)=O)cc3)cs2)cc1 (stereo not drawn),1.5% (inactive)
20,O=C1C(Cl)=C(Oc2ccccc2)C(=O)c2ccccc21,104% (active)

row,SMILES,inhibition
1,Cc1ccc(-c2ccnc3[nH]n(-c4ccccc4)c(=O)c23)cc1,12.9% (inactive)
2,Cc1ccc(C23CC4CC(CC(C(=O)NCC(=O)O)(C4)C2)C3)cc1,1.5% (inactive)
3,CC(=O)c1cc(NC(=O)c2ccccc2)c(=O)oc1/C=C/N(C)C,9.9% (inactive)
4,CC(=O)N/C(=C\c1ccc(F)cc1)C(=O)NC(Cc1ccccc1)C(=O)O (stereo not drawn),1.6% (inactive)
5,Cc1c(C(=O)NCCN(C)C)oc2ccc(S(=O)(=O)N3CCCC3)cc12,65.9% (active)
6,COc1ccc2c(c1)c(=Cc1ccc(N(C)C)cc1)c1cc(-c3ccccc3)[n+](C)n12,39.6% (active)
7,O=C1/C(=C\c2ccc([N+](=O)[O-])cc2)CS(=O)(=O)C/C1=C/c1ccc([N+](=O)[O-])cc1,96.9% (active)
8,COc1cccc(CC(=NO)c2cccc(OC)c2)c1,7.2% (inactive)
9,O=C(C1CC(=O)N(C2CCCCC2)C1)N1CCN(c2ccccc2)CC1 (stereo not drawn),37% (active)
10,N#Cc1c(NC(=O)c2ccc(N3CCOCC3)c([N+](=O)[O-])c2)sc2c1CCCC2,15.6% (inactive)
11,COc1cc(SC#N)ccc1N=Cc1c(C)[nH]n(-c2ccc(C)cc2)c1=O,-2% (inactive)
12,COc1cc(NC(=O)Nc2ccc(C)cc2)cc([N+](=O)[O-])c1,2.8% (inactive)
13,CCN(CC)CCN1C(=O)C2C(C(=O)Nc3ccc(Br)cc3)C3C=CC2(O3)C1C(=O)NC1CCCCC1 (stereo not drawn),7.8% (inactive)
14,O=C(O)c1ccc(NN=CC2=C(N3CCOCC3)/C(=C/c3ccccc3)CC2)cc1,-2.9% (inactive)
15,C=CCC1(C#N)C(=S)NC(C)=C(C(=O)OCC)C1c1ccccc1 (stereo not drawn),-3.2% (inactive)
16,CC(C)N=C1CCCC1C(=S)SSC(=S)C1CCCC1=NC(C)C (stereo not drawn),78.9% (active)
17,CCCCOc1ccc(C(=O)NCC(=O)OCC(=O)c2c(N)n(C)c(=O)n(C)c2=O)cc1,2.3% (inactive)
18,S=c1[nH]ccn1-c1ccc(Cl)cc1,-3.9% (inactive)
19,CCCNC(=O)c1cnc(-c2ccccc2)nc1-c1ccccc1,12% (inactive)
20,CC(C)N1C(=O)C2C(C(=O)NC3CCCCC3)C3C=CC2(O3)C1C(=O)NC1CCCC1 (stereo not drawn),-4.9% (inactive)

row,SMILES,inhibition
1,COc1ccc(-c2csc(Cc3nc(O)cs3)n2)cc1,66.9% (active)
2,CC(C)OC(=O)CN1C(=O)C(=O)c2ccccc21,68% (active)
3,CCCCn1c(N)c(N(CC(C)C)C(=O)c2cccc(S(=O)(=O)N3CCN(C(C)=O)CC3)c2)c(=O)[nH]c1=O,1.2% (inactive)
4,CCCNC(=O)c1cc(C2CCCN(C(=O)c3ccc4c(c3)CCO4)C2)on1 (stereo not drawn),-0.8% (inactive)
5,COc1ccc(NC(=O)C2Cc3c(-c4ccc5c(c4)OCO5)ccnc3O2)cn1 (stereo not drawn),-3.9% (inactive)
6,Oc1ccc2ccccc2c1N=Nc1nccs1,65.1% (active)
7,CCN(CC)P(=O)(/C(Cl)=C\Nc1c(C)n(C)n(-c2ccccc2)c1=O)N(CC)CC,9.1% (inactive)
8,COc1ccc(CNC(=O)[C@@H]2CC=C[C@@H]3CCN(C4CC4)C(=O)[C@@H]32)cc1,-0.1% (inactive)
9,Cc1ccc(OCCCCc2c(C)n[nH]c2C)cc1,-0.7% (inactive)
10,CCc1ccccc1N(CC(=O)N1CCN(c2ccccc2F)CC1)S(C)(=O)=O,1.2% (inactive)
11,O=C(NCCc1ccccc1)c1ccc(NC2=NC3CS(=O)(=O)CC3S2)cc1 (stereo not drawn),0% (inactive)
12,COc1ccc(NC(=O)/C(Cl)=C(/Cl)S(=O)Cc2ccc(C)cc2)cn1 (stereo not drawn),94.9% (active)
13,CCN(CC)Cc1csc2ccc(Br)cc12,5.6% (inactive)
14,COc1ccccc1OCCNC(=O)c1cc([N+](=O)[O-])cc([N+](=O)[O-])c1,-9.6% (inactive)
15,O=C(C1CC(=O)N(c2ccc(F)cc2)C1)N1CCN(c2ccccc2)CC1 (stereo not drawn),7% (inactive)
16,CCn1cc(C(=O)N2CC=C(c3ccccc3)CC2)c(=O)c2ccc(C)nc21,-18.1% (inactive)
17,O=C(CSc1cccc2cccnc12)N/N=C/c1cccnc1,48.3% (active)
18,CCc1noc(C)c1C(=O)N1CCCSC1=Nc1ccccc1OC,-1.3% (inactive)
